Experimental data as given in PubChem BioAssay AID1159580 (chemical genetic matrix, 2015).
In all, about 5,500 compounds went through this assay and about 2,000 (36%) were called active. About 18% were inconclusive and are not listed. Cut-off read from the data, not from the text of the source: active = normalized growth mostly below about 0.91 (no sharp cut-off); inconclusive = no clear call, values can overlap the other calls; inactive = mostly above about 0.92. The list shows a part of the results.

Assay: chemical genetic growth profiling, strain panel (AID 1159580);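 note: tested at 20 µM; growth read once vehicle control cultures reached saturation at 30 °C; 1 = growth at the plate median or of vehicle wells; lower values mean less growth of the strain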
Settings: growth OD

Measured: normalized growth

CC(=O)O[C@@H]1CC2C(C)(C)[C@H](O)C=C[C@]2(C)C2CC[C@]3(C)C(=CC(=O)O[C@H]3c3ccoc3)[C@@]21C (stereo partly specified)
inactive: S. cerevisiae deletion strains, locus YAL021C, strain ccr4, stronger effect = lower value 0.971 | S. cerevisiae deletion strains, locus YAL026C, strain drs2, stronger effect = lower value 0.983 | S. cerevisiae deletion strains, locus YAL030W, strain snc1, stronger effect = lower value 0.974 | S. cerevisiae deletion strains, locus YBL061C, strain skt5, stronger effect = lower value 0.987 | S. cerevisiae deletion strains, locus YBR009C, strain hhf1, stronger effect = lower value 0.984 | S. cerevisiae deletion strains, locus YBR021W, strain FUR4, stronger effect = lower value 0.987 | S. cerevisiae deletion strains, locus YBR023C, strain chs3, stronger effect = lower value 0.993 | S. cerevisiae deletion strains, locus YBR171W, strain sec66, stronger effect = lower value 0.988 | S. cerevisiae deletion strains, locus YBR229C, strain ROT2, stronger effect = lower value 0.996 | S. cerevisiae deletion strains, locus YBR231C, strain swc5, stronger effect = lower value 0.99 | S. cerevisiae deletion strains, locus YBR279W, strain paf1, stronger effect = lower value 0.99 | S. cerevisiae deletion strains, locus YCL011C, strain gbp2, stronger effect = lower value 0.996 | S. cerevisiae deletion strains, locus YCL016C, strain dcc1, stronger effect = lower value 0.995 | S. cerevisiae deletion strains, locus YCL029C, strain bik1, stronger effect = lower value 1.01 | S. cerevisiae deletion strains, locus YCL061C, strain MRC1, stronger effect = lower value 1 | S. cerevisiae deletion strains, locus YCL069W, strain vba3, stronger effect = lower value 0.994 | S. cerevisiae deletion strains, locus YCR088W, strain abp1, stronger effect = lower value 0.983 | S. cerevisiae deletion strains, locus YDL005C, strain med2, stronger effect = lower value 0.967 | S. cerevisiae deletion strains, locus YDL035C, strain GPR1, stronger effect = lower value 1.03 | S. cerevisiae deletion strains, locus YDL040C, strain nat1, stronger effect = lower value 0.983 | S. cerevisiae deletion strains, locus YDL074C, strain BRE1, stronger effect = lower value 0.999 | S. cerevisiae deletion strains, locus YDL101C, strain DUN1, stronger effect = lower value 1.01 | S. cerevisiae deletion strains, locus YDL185W, strain tfp1, stronger effect = lower value 1.01 | S. cerevisiae deletion strains, locus YDL192W, strain arf1, stronger effect = lower value 1.01 | S. cerevisiae deletion strains, locus YDR001C, strain nth1, stronger effect = lower value 0.976 | S. cerevisiae deletion strains, locus YDR069C, strain doa4, stronger effect = lower value 0.978 | S. cerevisiae deletion strains, locus YDR101C, strain arx1, stronger effect = lower value 1.02 | S. cerevisiae deletion strains, locus YDR137W, strain rgp1, stronger effect = lower value 0.956 | S. cerevisiae deletion strains, locus YDR159W, strain sac3, stronger effect = lower value 0.962 | S. cerevisiae deletion strains, locus YDR162C, strain NBP2, stronger effect = lower value 1.02 | S. cerevisiae deletion strains, locus YDR195W, strain ref2 0.969 | S. cerevisiae deletion strains, locus YDR297W, strain sur2, stronger effect = lower value 0.973 | S. cerevisiae deletion strains, locus YDR318W, strain mcm21, stronger effect = lower value 1 | S. cerevisiae deletion strains, locus YDR334W, strain swr1, stronger effect = lower value 0.972 | S. cerevisiae deletion strains, locus YDR335W, strain msn5, stronger effect = lower value 0.975 | S. cerevisiae deletion strains, locus YDR388W, stronger effect = lower value 1 | S. cerevisiae deletion strains, locus YDR392W, strain spt3, stronger effect = lower value 0.989 | S. cerevisiae deletion strains, locus YDR502C, strain sam2, stronger effect = lower value 1.01 | S. cerevisiae deletion strains, locus YEL003W, strain gim4, stronger effect = lower value 0.985 | S. cerevisiae deletion strains, locus YEL037C, strain rad23, stronger effect = lower value 0.984 | S. cerevisiae deletion strains, locus YEL061C, strain CIN8 (second series), stronger effect = lower value 0.988 | S. cerevisiae deletion strains, locus YEL061C, strain CIN8, stronger effect = lower value 1 | S. cerevisiae deletion strains, locus YER015W, strain faa2, stronger effect = lower value 0.991 | S. cerevisiae deletion strains, locus YER016W, strain bim1, stronger effect = lower value 0.993 | S. cerevisiae deletion strains, locus YER110C, stronger effect = lower value 0.996 | S. cerevisiae deletion strains, locus YER111C, strain swi4, stronger effect = lower value 0.975 | S. cerevisiae deletion strains, locus YER155C, strain BEM2 (second series), stronger effect = lower value 0.985 | S. cerevisiae deletion strains, locus YER155C, strain BEM2, stronger effect = lower value 0.997 | S. cerevisiae deletion strains, locus YER167W, strain BCK2, stronger effect = lower value 1.01 | S. cerevisiae deletion strains, locus YFR010W, strain ubp6, stronger effect = lower value 0.97 | S. cerevisiae deletion strains, locus YGL078C, strain dbp3, stronger effect = lower value 1 | S. cerevisiae deletion strains, locus YGL086W, strain mad1, stronger effect = lower value 0.993 | S. cerevisiae deletion strains, locus YGL167C, strain pmr1, stronger effect = lower value 0.987 | S. cerevisiae deletion strains, locus YGL173C, strain kem1, stronger effect = lower value 0.977 | S. cerevisiae deletion strains, locus YGL227W, strain vid30, stronger effect = lower value 0.989 | S. cerevisiae deletion strains, locus YGL240W, strain doc1, stronger effect = lower value 0.993 | S. cerevisiae deletion strains, locus YGL248W, strain PDE1, stronger effect = lower value 1.01 | S. cerevisiae deletion strains, locus YGL253W, strain hxk2, stronger effect = lower value 0.985 | S. cerevisiae deletion strains, locus YGR135W, strain pre9, stronger effect = lower value 1 | S. cerevisiae deletion strains, locus YGR229C, strain SMI1, stronger effect = lower value 1.04 | S. cerevisiae deletion strains, locus YGR252W, strain gcn5, stronger effect = lower value 0.97 | S. cerevisiae deletion strains, locus YHR013C, strain ard1, stronger effect = lower value 0.98 | S. cerevisiae deletion strains, locus YHR027C, strain rpn1, stronger effect = lower value 0.994 | S. cerevisiae deletion strains, locus YHR030C, strain SLT2, stronger effect = lower value 1.01 | S. cerevisiae deletion strains, locus YHR079C, strain IRE1 (second series), stronger effect = lower value 1 | S. cerevisiae deletion strains, locus YHR094C, strain hxt1, stronger effect = lower value 1 | S. cerevisiae deletion strains, locus YHR129C, strain ARP1, stronger effect = lower value 1.01 | S. cerevisiae deletion strains, locus YHR142W, strain chs7, stronger effect = lower value 0.993 | S. cerevisiae deletion strains, locus YHR200W, strain rpn10, stronger effect = lower value 1 | S. cerevisiae deletion strains, locus YIL066C, strain RNR3, stronger effect = lower value 1 | S. cerevisiae deletion strains, locus YIL073C, strain SPO22, stronger effect = lower value 1.01 | S. cerevisiae deletion strains, locus YIL125W, strain kgd1, stronger effect = lower value 0.99 | S. cerevisiae deletion strains, locus YIR030C, strain dcg1, stronger effect = lower value 0.997 | S. cerevisiae deletion strains, locus YJL092W, strain hpr5, stronger effect = lower value 0.984 | S. cerevisiae deletion strains, locus YJL095W, strain BCK1 (second series), stronger effect = lower value 0.981 | S. cerevisiae deletion strains, locus YJL095W, strain BCK1, stronger effect = lower value 1.02 | S. cerevisiae deletion strains, locus YJL115W, strain asf1, stronger effect = lower value 0.964 | S. cerevisiae deletion strains, locus YJL129C, strain trk1, stronger effect = lower value 0.988 | S. cerevisiae deletion strains, locus YJL134W, strain LCB3, stronger effect = lower value 1.01 | S. cerevisiae deletion strains, locus YJL154C, strain vps35, stronger effect = lower value 0.981 | S. cerevisiae deletion strains, locus YJL164C, strain tpk1, stronger effect = lower value 0.991 | S. cerevisiae deletion strains, locus YJL166W, strain qcr8, stronger effect = lower value 0.993 | S. cerevisiae deletion strains, locus YJL168C, strain set2, stronger effect = lower value 0.99 | S. cerevisiae deletion strains, locus YJL187C, strain SWE1 (second series), stronger effect = lower value 1.01 | S. cerevisiae deletion strains, locus YJL187C, strain SWE1, stronger effect = lower value 0.986 | S. cerevisiae deletion strains, locus YKL009W, strain mrt4, stronger effect = lower value 0.993 | S. cerevisiae deletion strains, locus YKL068W, stronger effect = lower value 1.01 | S. cerevisiae deletion strains, locus YKL085W, strain MDH1 (second series), stronger effect = lower value 0.997 | S. cerevisiae deletion strains, locus YKL085W, strain MDH1, stronger effect = lower value 0.997 | S. cerevisiae deletion strains, locus YKL160W, strain elf1, stronger effect = lower value 0.992 | S. cerevisiae deletion strains, locus YKL190W, strain CNB1, stronger effect = lower value 1.01 | S. cerevisiae deletion strains, locus YKR001C, strain vps1, stronger effect = lower value 1 | S. cerevisiae deletion strains, locus YKR026C, strain gcn3, stronger effect = lower value 0.99 | S. cerevisiae deletion strains, locus YKR091W, strain srl3, stronger effect = lower value 0.99 | S. cerevisiae deletion strains, locus YLL001W, strain dnm1, stronger effect = lower value 0.983 | S. cerevisiae deletion strains, locus YLL026W, stronger effect = lower value 0.987 | S. cerevisiae deletion strains, locus YLL041C, strain sdh2, stronger effect = lower value 0.985 | S. cerevisiae deletion strains, locus YLR027C, strain aat2, stronger effect = lower value 0.979 | S. cerevisiae deletion strains, locus YLR039C, strain RIC1, stronger effect = lower value 1.07 | S. cerevisiae deletion strains, locus YLR058C, strain SHM2, stronger effect = lower value 1 | S. cerevisiae deletion strains, locus YLR102C, strain apc9, stronger effect = lower value 0.998 | S. cerevisiae deletion strains, locus YLR221C, strain rsa3, stronger effect = lower value 0.993 | S. cerevisiae deletion strains, locus YLR258W, strain gsy2, stronger effect = lower value 0.998 | S. cerevisiae deletion strains, locus YLR262C, strain YPT6 (second series), stronger effect = lower value 0.978 | S. cerevisiae deletion strains, locus YLR268W, strain sec22, stronger effect = lower value 0.997 | S. cerevisiae deletion strains, locus YLR320W, strain mms22, stronger effect = lower value 0.991 | S. cerevisiae deletion strains, locus YLR342W, strain FKS1 (second series), stronger effect = lower value 1.01 | S. cerevisiae deletion strains, locus YLR342W, strain FKS1, stronger effect = lower value 0.991 | S. cerevisiae deletion strains, locus YLR357W, strain rsc2, stronger effect = lower value 0.947 | S. cerevisiae deletion strains, locus YLR370C, strain arc18, stronger effect = lower value 0.992 | S. cerevisiae deletion strains, locus YLR371W, strain rom2, stronger effect = lower value 1 | S. cerevisiae deletion strains, locus YLR384C, strain iki3, stronger effect = lower value 1 | S. cerevisiae deletion strains, locus YLR418C, strain cdc73, stronger effect = lower value 0.98 | S. cerevisiae deletion strains, locus YML016C, strain PPZ1, stronger effect = lower value 1 | S. cerevisiae deletion strains, locus YML032C, strain rad52, stronger effect = lower value 0.991 | S. cerevisiae deletion strains, locus YML120C, strain ndi1, stronger effect = lower value 0.994 | S. cerevisiae deletion strains, locus YML124C, strain tub3, stronger effect = lower value 1 | S. cerevisiae deletion strains, locus YMR058W, strain fet3, stronger effect = lower value 0.974 | S. cerevisiae deletion strains, locus YMR078C, strain ctf18, stronger effect = lower value 0.992 | S. cerevisiae deletion strains, locus YMR125W, strain sto1, stronger effect = lower value 0.978 | S. cerevisiae deletion strains, locus YMR129W, stronger effect = lower value 0.999 | S. cerevisiae deletion strains, locus YMR205C, strain PFK2, stronger effect = lower value 0.98 | S. cerevisiae deletion strains, locus YMR223W, strain ubp8, stronger effect = lower value 1 | S. cerevisiae deletion strains, locus YMR231W, strain pep5, stronger effect = lower value 0.967 | S. cerevisiae deletion strains, locus YMR307W, strain GAS1, stronger effect = lower value 0.99 | S. cerevisiae deletion strains, locus YNL067W, strain RPL9B, stronger effect = lower value 1.02 | S. cerevisiae deletion strains, locus YNL071W, strain lat1, stronger effect = lower value 0.991 | S. cerevisiae deletion strains, locus YNL128W, strain TEP1, stronger effect = lower value 1.02 | S. cerevisiae deletion strains, locus YNL209W, strain ssb2, stronger effect = lower value 0.998 | S. cerevisiae deletion strains, locus YNL233W, strain BNI4, stronger effect = lower value 1.02 | S. cerevisiae deletion strains, locus YNL248C, strain rpa49, stronger effect = lower value 0.966 | S. cerevisiae deletion strains, locus YNL250W, strain rad50, stronger effect = lower value 0.996 | S. cerevisiae deletion strains, locus YNL271C, strain bni1, stronger effect = lower value 1 | S. cerevisiae deletion strains, locus YNL298W, strain CLA4, stronger effect = lower value 1.01 | S. cerevisiae deletion strains, locus YNL307C, strain MCK1, stronger effect = lower value 0.995 | S. cerevisiae deletion strains, locus YNL322C, strain KRE1 (second series), stronger effect = lower value 1 | S. cerevisiae deletion strains, locus YNL322C, strain KRE1, stronger effect = lower value 1.01 | S. cerevisiae deletion strains, locus YNR049C, strain mso1, stronger effect = lower value 0.987 | S. cerevisiae deletion strains, locus YNR052C, strain pop2, stronger effect = lower value 0.995 | S. cerevisiae deletion strains, locus YOL012C, strain htz1 1.25 | S. cerevisiae deletion strains, locus YOL147C, strain pex11, stronger effect = lower value 0.996 | S. cerevisiae deletion strains, locus YOR001W, strain rrp6, stronger effect = lower value 0.984 | S. cerevisiae deletion strains, locus YOR061W, strain CKA2, stronger effect = lower value 0.997 | S. cerevisiae deletion strains, locus YOR069W, strain VPS5, stronger effect = lower value 1 | S. cerevisiae deletion strains, locus YOR070C, strain gyp1, stronger effect = lower value 1.01 | S. cerevisiae deletion strains, locus YOR080W, strain dia2, stronger effect = lower value 0.995 | S. cerevisiae deletion strains, locus YOR083W, strain WHI5, stronger effect = lower value 0.994 | S. cerevisiae deletion strains, locus YOR106W, strain vam3, stronger effect = lower value 0.99 | S. cerevisiae deletion strains, locus YOR136W, strain idh2, stronger effect = lower value 1 | S. cerevisiae deletion strains, locus YOR144C, strain elg1, stronger effect = lower value 0.999 | S. cerevisiae deletion strains, locus YOR184W, strain ser1, stronger effect = lower value 1.01 | S. cerevisiae deletion strains, locus YOR265W, strain rbl2, stronger effect = lower value 0.979 | S. cerevisiae deletion strains, locus YOR270C, strain vph1, stronger effect = lower value 0.914 | S. cerevisiae deletion strains, locus YOR290C, strain snf2, stronger effect = lower value 1 | S. cerevisiae deletion strains, locus YOR316C, strain cot1, stronger effect = lower value 0.999 | S. cerevisiae deletion strains, locus YPL051W, strain arl3, stronger effect = lower value 0.995 | S. cerevisiae deletion strains, locus YPL078C, strain atp4, stronger effect = lower value 0.989 | S. cerevisiae deletion strains, locus YPL106C, strain sse1, stronger effect = lower value 0.998 | S. cerevisiae deletion strains, locus YPL240C, strain hsp82, stronger effect = lower value 0.995 | S. cerevisiae deletion strains, locus YPL241C, strain CIN2, stronger effect = lower value 1.01 | S. cerevisiae deletion strains, locus YPR119W, strain clb2, stronger effect = lower value 0.994 | S. cerevisiae deletion strains, locus YPR141C, strain kar3, stronger effect = lower value 0.993 | S. cerevisiae deletion strains, locus YPR163C, strain tif3, stronger effect = lower value 0.994 | S. cerevisiae deletion strains, locus YPR167C, strain met16, stronger effect = lower value 0.996 | S. cerevisiae deletion strains, strain wtn01, stronger effect = lower value 1 | S. cerevisiae strains, strain wild type, stronger effect = lower value 1.02
